Where a name gives a salt, the structure may show the parent alone. Values without a mark were called inactive.
Tests used:
Conditions in all cases: 20 µM
[1] = system: Haemophilus parainfluenzae; experiment: growth AUC normalised to DMSO control (fraction of control); higher = less growth inhibition, active = hit call of the paper
Method in brief: (§1)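 After two anaerobic passages, pathogens were added at a starting OD578 of 0.01 to pre-reduced mGAM plates holding compound at 20 μM with 1% DMSO; hemin and NAD were supplemented for Haemophilus parainfluenzae. Sealed with breathable membranes, plates were read at OD578 hourly for 24 h, in three biological replicates. The trapezoidal rule, applied up to the exponential-to-stationary transition, gave the growth-curve AUC, which was normalised to DMSO controls on the same plate.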

[2] = system: Salmonella enterica typhimurium; experiment: as above
Method in brief: as §1

[3] = system: Shigella flexneri; experiment: as above
Method in brief: as §1

[4] = system: Vibrio cholerae; experiment: as above
Method in brief: as §1

[5] = system: Yersinia pseudotuberculosis; experiment: as above
Method in brief: as §1

[6] = system: P. vulgatus RND KO; experiment: growth AUC normalised to DMSO control (median) (fraction of control); higher = less growth inhibition, active = hit call of the paper
Method in brief: (§2)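 After two overnight anaerobic passages, strains were inoculated at OD578 0.01 into mGAM in 96-well plates containing approved-drug library compounds at 20 μM and 1% DMSO. Growth was followed by reading OD578 hourly for 24 h within an anaerobic incubator. Area under the curve, taken by the trapezoidal rule up to the start of stationary phase, was normalised to same-plate vehicle wells, and the median of three biological replicates is listed.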

[7] = system: P. vulgatus WT; experiment: as above
Method in brief: as §2

[8] = system: S. enterica typhimurium WT; experiment: as above
Method in brief: as §2

[9] = system: S. enterica typhimurium tolC KO; experiment: as above
Method in brief: as §2
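For growth AUC normalised to DMSO control (median) in this document: active when median AUC fell below 0.1.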

Row | SMILES | growth AUC normalised to DMSO control [1] | growth AUC normalised to DMSO control [2] | growth AUC normalised to DMSO control [3] | growth AUC normalised to DMSO control [4] | growth AUC normalised to DMSO control [5] | growth AUC normalised to DMSO control [6] | growth AUC normalised to DMSO control [7] | growth AUC normalised to DMSO control [8] | growth AUC normalised to DMSO control [9]
1 | Cc1[nH]c(=O)c(C#N)cc1-c1ccncc1 [Milrinone] | 0.987 |  |  |  |  |  |  |  | 
2 | Cc1oncc1C(=O)Nc1ccc(C(F)(F)F)cc1 [Leflunomide] | 0.978 |  |  |  |  |  |  |  | 
3 | Cc1cc(C2CCCCC2)n(O)c(=O)c1 [Ciclopirox ethanolamine] | 0.905 |  |  |  |  |  |  |  | 
4 | C[C@]12CC[C@@H]3c4ccc(O)cc4CC[C@H]3[C@@H]1CC[C@@H]2O [Estradiol-17 beta] | 1 |  |  |  |  |  |  |  | 
5 | CC(COc1ccccc1)N(CCCl)Cc1ccccc1 (stereo not given) [Phenoxybenzamine hydrochloride] | 1.01 |  |  |  |  |  |  |  | 
6 | N=C(N)NCC1COC2(CCCCC2)O1 (stereo not given) [Guanadrel sulfate] | 0.967 |  |  |  |  |  |  |  | 
7 | CC(=O)Oc1cc(C(F)(F)F)ccc1C(=O)O [Triflusal] | 0.819 |  |  |  |  |  |  |  | 
8 | CCCCc1oc2ccccc2c1C(=O)c1cc(I)c(OCCN(CC)CC)c(I)c1 [Amiodarone hydrochloride] | 0.96 |  |  |  |  |  |  |  | 
9 | Fc1ccc([C@@H]2CCNC[C@H]2COc2ccc3c(c2)OCO3)cc1 [Paroxetine hydrochloride] | 0.998 |  |  |  |  |  |  |  | 
10 | Cc1c(C)c2c(c(C)c1O)CCC(C)(C(=O)O)O2 (stereo not given) [Trolox] | 1 |  |  |  |  |  |  |  | 
11 | O=C(O)Cc1ccccc1Nc1c(Cl)cccc1Cl [Diclofenac sodium] | 0.936 |  |  |  |  |  |  |  | 
12 | COc1ccc(C(=O)c2ccccc2O)c(O)c1 [Dioxybenzone] | 0.992 |  |  |  |  |  |  |  | 
13 | CC[C@H](C)[C@H]1O[C@]2(C=C[C@@H]1C)C[C@@H]1C[C@@H](C/C=C(\C)[C@@H](O[C@H]3C[C@H](OC)[C@@H](O[C@H]4C[C@H](OC)[C@@H](O)[C@H](C)O4)[C@H](C)O3)[C@@H](C)/C=C/C=C3\CO[C@@H]4[C@H](O)C(C)=C[C@@H](C(=O)O1)[C@]34O)O2.CO[C@H]1C[C@H](O[C@H]2[C@H](C)O[C@@H](O[C@@H]3/C(C)=C/C[C@@H]4C[C@@H](C[C@]5(C=C[C@H](C)[C@@H](C(C)C)O5)O4)OC(=O)[C@@H]4C=C(C)[C@@H](O)[C@H]5OC/C(=C\C=C\[C@@H]3C)[C@]54O)C[C@@H]2OC)O[C@@H](C)[C@@H]1O [Avermectin B1] |  | 1.02 | 1.03 | 1.02 | 1.01 |  |  |  | 
14 | C[C@]12Cc3c[nH]nc3C[C@@H]1CC[C@@H]1[C@@H]2CC[C@@]2(C)[C@H]1CC[C@]2(C)O [Stanozolol] | 0.949 | 1.01 | 0.987 | 0.998 | 1 | 0.959 | 0.966 | 1.02 | 0.966
15 | CC(C)(C)NCC(O)c1ccccc1Cl (stereo not given) [Tulobuterol hydrochloride] | 1 | 1 | 1.01 | 1.03 | 0.893 | 0.991 | 1.01 | 0.99 | 1.01
16 | C[N+]12CCC(CC1)C(OC(=O)C(O)(c1ccccc1)c1ccccc1)C2 (stereo not given) [Clidinium bromide] | 0.998 | 0.969 | 0.975 | 0.99 | 0.999 | 1.03 | 0.999 | 1.02 | 0.997
17 | NCC(O)c1ccc(O)cc1 (stereo not given) [Octopamine hydrochloride] | 1.03 | 1 | 0.999 | 1.01 | 1.02 | 1.02 | 1.03 | 1 | 1.03

Row | SMILES | growth AUC normalised to DMSO control [1] | growth AUC normalised to DMSO control [2] | growth AUC normalised to DMSO control [3] | growth AUC normalised to DMSO control [4] | growth AUC normalised to DMSO control [5] | growth AUC normalised to DMSO control [6] | growth AUC normalised to DMSO control [7] | growth AUC normalised to DMSO control [8] | growth AUC normalised to DMSO control [9]
18 | C[C@@H]1CN([C@H]2CC[C@](C#N)(c3ccc(F)cc3)CC2)CC[C@]1(C(=O)O)c1ccccc1 [Levocabastine hydrochloride] | 1.02 | 1 | 1.02 | 0.239 (active) | 0.997 | 0.989 | 1.05 | 0.997 | 1.01
19 | CC(C)c1c(CN(C)C(C)Cc2ccccc2)n(C)n(-c2ccccc2)c1=O (stereo not given) [Famprofazone] | 0.971 | 0.997 | 1.03 | 0.965 | 1 | 0.992 | 1 | 1.01 | 0.871
20 | CN[C@@H]1C[C@@H](c2ccc(Cl)c(Cl)c2)c2ccccc21 [Indatraline hydrochloride] | 1.04 | 1.02 | 1.05 | 1 | 1.02 | 0.973 | 1.08 | 0.996 | 0.95
21 | CCC1(C)CC(=O)NC(=O)C1 [Bemegride] | 1.02 | 1.02 | 1.01 | 1.05 | 1.01 | 1.03 | 1.08 | 1.02 | 1.01
22 | CC(=O)[C@H]1CC[C@H]2[C@@H]3CC[C@H]4C[C@H](O)CC[C@]4(C)[C@H]3C(=O)C[C@]12C [Alfaxalone] | 1 | 0.999 | 0.973 | 0.964 | 1.01 | 0.996 | 0.996 | 1 | 0.911
23 | S=C(NC1CCCCC1)N1CCC(c2cnc[nH]2)CC1 [Thioperamide maleate] | 0.976 | 0.98 | 0.957 | 0.97 | 0.991 | 1 | 1.01 | 0.997 | 0.996
24 | C[C@@H]1C[C@@H]([C@H](O)CC2CC(=O)NC(=O)C2)C(=O)[C@@H](C)C1 [Cycloheximide] | 1.03 | 1 | 1.04 | 1.01 | 0.999 | 1.01 | 1.01 | 0.999 | 0.999
25 | CC(C)[N+](C)(CCC(C(N)=O)(c1ccccc1)c1ccccc1)C(C)C [Isopropamide iodide] | 0.981 | 0.998 | 1 | 1 | 0.991 | 0.995 | 1.02 | 1 | 0.993
26 | C[C@]12CC[C@H](O)C[C@H]1CC[C@@H]1[C@@H]2CC[C@]2(C)[C@@H](C3=CC(=O)OC3)CC[C@]12O [Digitoxigenin] | 1 | 1 | 0.981 | 0.973 | 0.995 | 0.989 | 0.968 | 0.995 | 1
27 | Oc1cc(Cl)ccc1Oc1ccc(Cl)cc1Cl [Triclosan] | 0.0433 (active) | 0.00977 (active) | 0.0073 (active) | 0.184 (active) | 0.911 | 0.462 | 0.357 | 0.00521 (active) | 0.00694 (active)
28 | CC(C)c1cccc(C(C)C)c1O [Propofol] | 0.988 | 1.01 | 1.01 | 1.01 | 0.985 | 1.05 | 1.05 | 1.01 | 0.993
29 | NC(=O)C[S+]([O-])C(c1ccccc1)c1ccccc1 (stereo not given) [Modafinil] | 1 | 0.994 | 0.982 | 0.998 | 0.998 | 1 | 0.993 | 1 | 0.976
30 | O=c1[nH]c2ccccc2n1C1CCN(CCCC(c2ccc(F)cc2)c2ccc(F)cc2)CC1 [Pimozide] | 0.788 | 0.998 | 1 | 1.07 | 1.02 | 1.14 | 1 | 0.998 | 0.971
31 | O=P1(N(CCCl)CCCl)NCCCO1 (stereo not given) [Cyclophosphamide] | 1.04 | 1.02 | 1.01 | 1.04 | 1.01 | 0.998 | 1 | 1.01 | 0.997
32 | C[C@@H]1CC[C@H]2[C@@H](C)C(=O)O[C@@H]3O[C@@]4(C)CC[C@@H]1[C@]32OO4 [Artemisinin] | 0.986 | 0.988 | 1.01 | 0.987 | 0.957 | 1.02 | 1.04 | 0.996 | 0.998
33 | C[C@]12CC[C@H](O)C[C@H]1CC[C@@H]1[C@@H]2C[C@@H](O)[C@]2(C)[C@@H](C3=CC(=O)OC3)CC[C@]12O [Digoxigenin] | 1.01 | 1.03 | 0.999 | 1.03 | 0.998 | 0.998 | 1.04 | 1.01 | 1
34 | CC(C)N(CCC(C(N)=O)(c1ccccc1)c1ccccn1)C(C)C (stereo not given) [Disopyramide] | 0.997 | 0.993 | 0.988 | 0.983 | 0.996 | 1 | 0.998 | 1 | 0.983

Reference: the supplement of paper PMC12350171
